Test [1] concerns W2. Put plainly: qHTS profiling for inhibitors of Plasmodium falciparum proliferation (AID 504749). Also: nearly all actives have a fitted effect of over 60% in size. Also: potency is read from the fitted curve at half-maximal effect. Conditions: P. falciparum in erythrocytes, SYBR Green DNA, 72 h; series mostly up to 28.7 µM. The gist of the method:
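Fluorescence of SYBR Green-bound parasite DNA, read at 485/535 nm, served as the growth measure. Infected erythrocytes were cultured with compound 72 h; artemisinin (0.29 uM) and DMSO wells defined the normalization range.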
Background: Quantitative high-throughput screening tests each substance at several concentrations.

The subject of test [2] is CRL-7250. Put plainly: Cytotoxic Profiling of Annotated Libraries Using Quantitative High-Throughput Screening (AID 1296008). Also: nearly all actives have a fitted effect of over 60% in size. Also: potency is read from the fitted curve at half-maximal effect. As to max response: % is scaled to controls: 0 for no effect and ±100 for the full control effect. The conditions noted are these: Five cell lines viability, CellTiter-Glo ATP luminescence, 48-72 h; max response: active compounds read low. In a few lines: (§1)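 Compounds were pin-transferred onto cells and incubated 48 or 72 hr at 37 degree Celsius, 95% humidity. CellTiter-Glo was added, plates sat 10 min at room temperature, then ATP-coupled luminescence was imaged as the viability read-out.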

For test [3], the system named is HEK293. The description is as above. The conditions noted are these: Five cell lines viability, CellTiter-Glo ATP luminescence, 48-72 h; max response: active compounds read low. In a few lines:
as §1
(In general: Cellular ATP, detected with luciferase, serves as a proxy for viable cell number.)

The test system of test [4] is HaCat. The description is as above. The conditions noted are these: Five cell lines viability, CellTiter-Glo ATP luminescence, 48-72 h; max response: active compounds read low. In a few lines:
as §1

Test [5] relates to KB-3-1. The test is described as above. The conditions noted are these: Five cell lines viability, CellTiter-Glo ATP luminescence, 48-72 h; max response: active compounds read low. In a few lines: as §1
In test [6] the test system is NIH3T3. The description is as above. The conditions noted are these: Five cell lines viability, CellTiter-Glo ATP luminescence, 48-72 h; max response: active compounds read low. In a few lines: as §1
In test [7] the test system is MCC-13. Put plainly: qHTS assay to identify novel small-molecules to repurpose for Merkel cell carcinoma treatment (AID 1296009). Also: nearly all actives have a fitted effect of over 60% in size. Also: potency is read from the fitted curve at half-maximal effect. The conditions noted are these: MCC and control cell lines, CellTiter-Glo viability, 72 h; series mostly up to 46 µM. In a few lines: (§2)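 Luminescence from CellTiter-Glo, read 10 min after addition at room temperature, reported viability following a 72 hr, 37 degree celsius treatment with NPC or MIPE compounds in titration; values normalized to plate controls.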

For test [8], the system named is MCC-26. The description is as above. Conditions: MCC and control cell lines, CellTiter-Glo viability, 72 h; series mostly up to 46 µM. In a few lines: as §2
The subject of test [9] is MKL-1. Described as above. Conditions: MCC and control cell lines, CellTiter-Glo viability, 72 h; series mostly up to 46 µM. In a few lines:
as §2

The test system of test [10] is C33A. Nature of the test: Primary qHTS to identify gynecologic anti-cancer compounds using libraries of approved drugs and bioactive compounds (AID 1345084). Also: % is scaled to controls: 0 for no effect and ±100 for the full control effect; nearly all actives have a fitted effect of over 55% in size. The conditions noted are these: Gynecologic cancer cell panel viability, ATPlite luminescence, 48 h; series mostly up to 57.5 µM. In a few lines:
(§3)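 Cells, 1,000 per well, plated 16 h, then exposed 48 h at 37 C to compounds. Viability by ATPlite luminescence after 15 min at room temperature.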

Test [11] relates to CASKI. Described as above. The conditions noted are these: Gynecologic cancer cell panel viability, ATPlite luminescence, 48 h; series mostly up to 57.5 µM. In a few lines: as §3
Test [12] has as its system Es-2. The test is described as above. The conditions noted are these: Gynecologic cancer cell panel viability, ATPlite luminescence, 48 h; series mostly up to 57.5 µM. In a few lines: as §3
In test [13] the test system is HeLa. The description is as above. Conditions: Gynecologic cancer cell panel viability, ATPlite luminescence, 48 h; series mostly up to 57.5 µM. The gist of the method: as §3
Test [14] concerns MKL-2. Put plainly: qHTS assay to identify novel small-molecules to repurpose for Merkel cell carcinoma treatment (AID 1296009). Also: nearly all actives have a fitted effect of over 60% in size. Also: potency is read from the fitted curve at half-maximal effect. Conditions: MCC and control cell lines, CellTiter-Glo viability, 72 h; series mostly up to 46 µM. The gist of the method:
as §2

Test [15] concerns UISO. The test is described as above. The conditions noted are these: MCC and control cell lines, CellTiter-Glo viability, 72 h; series mostly up to 46 µM. In a few lines: as §2
The subject of test [16] is WaGa. The test is described as above. The conditions noted are these: MCC and control cell lines, CellTiter-Glo viability, 72 h; series mostly up to 46 µM. In a few lines:
as §2

The test system of test [17] is CAOV3. Put plainly: Primary qHTS to identify gynecologic anti-cancer compounds using libraries of approved drugs and bioactive compounds (AID 1345084). Also: % is scaled to controls: 0 for no effect and ±100 for the full control effect; nearly all actives have a fitted effect of over 55% in size. Conditions: Gynecologic cancer cell panel viability, ATPlite luminescence, 48 h; series mostly up to 57.5 µM. The gist of the method:
as §3

For test [18], the system named is HACAT. Nature of the test: qHTS assay to identify novel small-molecules to repurpose for Merkel cell carcinoma treatment (AID 1296009). Also: nearly all actives have a fitted effect of over 60% in size. Also: potency is read from the fitted curve at half-maximal effect. Conditions: MCC and control cell lines, CellTiter-Glo viability, 72 h; at 44.8 µM (top of the series) unless noted. In a few lines:
as §2

Test [19] has as its system NIH3T3. Described as above. The conditions noted are these: MCC and control cell lines, CellTiter-Glo viability, 72 h; at 44.8 µM (top of the series). The gist of the method:
as §2

Inconclusive results are not listed. A number with no mark means an inactive call. Active and inactive are the calls of the source. Calls follow the shape of the dose curve; as a rule, active = well fitted curve in the direction sought with a large enough effect; inconclusive = small, poorly fitted or top-dose-only effect, or another doubt; inactive = no such curve, though single readings can be large; an effect the other way counts as inactive or inconclusive.

Consider `CC[C@H](c1ccc(O)cc1)[C@@H](CC)c1ccc(O)cc1`, for which the Potency result in [1], in test [7], in test [8], in test [9], in [10] and in test [11] was “inactive” throughout. Also, the Potency result in test [12] and in [13] was “inactive” in each case. The max response in test [2] is 3.93%; in [3], -17.5%; in test [4], 0.0962%; in [5], 5.55%; in test [6], 4.6%.

As to `CCN1CCN(C(=O)N[C@@H](C(=O)N[C@@H]2C(=O)N3C(C(=O)O)=C(CSc4nnnn4C)CS[C@H]23)c2ccc(O)cc2)C(=O)C1=O`, the max response is 3.23% in [2]; -4.75% in test [3]; -2.57% in [4]; -4.94% in [5]; -3.36% in test [6]. The Potency entry in [7], in test [8], in test [9], in test [14], in test [15] and in [16] was “inactive” throughout. Moreover, the Potency result in test [10], in test [11], in test [12] and in test [13] was “inactive” throughout.

Take `Clc1cccc(C(c2ccc3nc[nH]c3c2)n2ccnc2)c1` (centres undefined): the max response in test [2] was -3.34%; in test [3], 1.25%; in test [4], -3.24%; in test [5] it was 11.8%; in test [6], -0.487%. The Potency result in [7], in test [8], in [9], in test [14], in test [15] and in test [16] was “inactive” in each case. The Potency result in [10], in test [11], in test [12] and in [13] was “inactive” in each case.

As for `Cl/C(=C\n1cncn1)c1ccc(Cl)cc1Cl`, the Potency result in [1], in [7], in test [8], in test [9], in [14] and in test [15] was “inactive” in each case. Moreover, the Potency entry in test [16], in [10], in test [17], in [11] and in [12] was “inactive” each time. For the same compound, the result in [2] was inactive. Further, the max response was -2.88% in test [3], -4.78% in test [4], 25.3% in test [5] and 0.11% in test [6].

`O=[N+]([O-])c1ccc(/C=N\O)o1`: the max response in test [2] was -1.03%; in test [3] it was -8.88%; in test [4] it was 1.07%; in test [5], -13.1%; in [6], -18.1%. For the same compound, the Potency result in test [7], in test [8], in test [10], in [17], in test [11] and in [12] was “inactive” in each case. For the same compound, in test [13], the Potency result is “inactive”. The Potency in test [9] was 18.8 µM (active); in [16] it was 23.7 µM (active).

With `CCOCCn1c(N2CCCN(C)CC2)nc2ccccc21`, the Potency in test [1] was 4.78 µM (active). The max response in [2] is -16.3%; in test [3] it was -5.73%; in test [4] it was 1.76%; in test [5], -16.6%; in test [6], -0.586%. Besides, the Potency entry in test [7], in test [8], in [9], in test [14], in test [15] and in test [16] was “inactive” each time. Moreover, the Potency result in [10], in test [17], in test [11], in test [12] and in test [13] was “inactive” in each case.

With `CC(=O)O[C@H]1C[C@@H]2CC[C@@H]3[C@H](CC[C@@]4(C)[C@H]3C[C@H]([N+]3(C)CCCCC3)[C@@H]4OC(C)=O)[C@@]2(C)C[C@@H]1N1CCCCC1`, in test [1], the Potency is 12 µM (active). Moreover, the max response in [2] was -0.866%; in [3] it was 1.01%; in [4] it was 3.88%; in test [6], 3.84%. For the same compound, the Potency result in test [7], in test [8], in test [9], in test [14], in test [15] and in test [16] was “inactive” in each case. Besides, the Potency result in test [10], in [17], in [11], in test [12] and in test [13] was “inactive” throughout.

For the compound `CC1(COc2ccc(CC3SC(=O)NC3=O)cc2)CCCCC1` (centres undefined), the Potency entry in test [1], in [7], in test [9], in [14], in [10] and in test [17] was “inactive” in each case. In addition, the Potency result in [11], in test [12] and in [13] was “inactive” throughout. Further, the outcome in test [2], in test [4], in test [6], in [18] and in test [19] was inactive. In addition, the max response in [3] is 0.676%.

With `CCCCC(CC)COC(=O)c1ccc(N(C)C)cc1` (centres undefined), the Potency entry in test [1], in [7], in test [8], in [9], in [14] and in test [15] was “inactive” in each case. The Potency entry in test [16], in [10], in test [17], in test [11], in test [12] and in [13] was “inactive” in each case. In test [2], the compound was classed as inactive. The max response is -4.34% in test [3], -11.9% in test [4] and 4.63% in [6].

With `CCN(CC)CCOc1ccccc1C(=O)CCc1ccccc1`, the Potency in [1] is 2.13 µM (active); in [3] it was 11.9 µM (active). Also, the max response in test [2] was -0.916%; in test [6] it was -3.4%. Moreover, the result in [4] and in test [18] was inactive. The Potency result in test [7], in [8], in test [9], in test [14], in test [15] and in test [10] was “inactive” in each case. The Potency entry in test [11], in test [12] and in test [13] was “inactive” in each case.

Take `C=C1c2cccc(O)c2C(O)=C2C(=O)[C@]3(O)C(O)=C(C(N)=O)C(=O)[C@@H](N(C)C)[C@@H]3[C@@H](O)[C@H]12`: the call in test [2], in [6] and in test [19] was inactive. Further, the max response in test [3] is -1.35%; in test [4], -8.16%; in test [5], -4.44%. Besides, the Potency entry in test [7], in test [9], in test [15], in [16], in test [10] and in test [17] was “inactive” in each case. The Potency entry in test [11], in test [12] and in [13] was “inactive” throughout.

Take `NCCNC(=O)c1ccc(Cl)cn1`: the Potency entry in [1], in test [7], in [8], in test [9], in test [15] and in test [16] was “inactive” each time. Besides, the Potency entry in test [10], in test [11], in [12] and in [13] was “inactive” throughout. For the same compound, the outcome in [2], in test [4] and in test [18] was inactive. For the same compound, the max response was -1.7% in test [3] and 2.21% in [6].

As for `N#CCC(=O)NN`, the Potency result in test [1], in test [7], in test [8], in test [9], in test [14] and in test [15] was “inactive” each time. Also, the Potency entry in [16], in [10], in test [17], in test [11], in [12] and in [13] was “inactive” each time. The compound was called inactive in test [2], in [4] and in test [18]. In addition, the max response in test [3] is 3.14%; in test [5] it was -1.35%.

On to `CC(C)[N+](C)(C)CC(O)COc1cccc2ccccc12` (centres undefined), for which the Potency result in [1], in test [7], in [8], in test [9], in test [14] and in test [15] was “inactive” each time. In addition, the Potency entry in [10], in test [17], in test [11], in [12] and in test [13] was “inactive” throughout. Moreover, the max response was -19.4% in test [2], -10.5% in test [3], -6.06% in test [4] and -0.944% in [6].

The values are drawn from PubChem BioAssay (NCATS).
